Screens deposited in PubChem by National Center for Advancing Translational Sciences (NCATS).
Only some compounds are listed: those with a hit (about 4.2% of all), similar ones and a draw of the others.
TRPV1 PAM = HTS Assay for Compounds that Act as Potentiators of the Vanilloid Receptor 1; Transient receptor potential cation channel subfamily V member 1 (Homo sapiens), Q8NER1; TRPV1-expressing cells, Fluo-8 calcium influx, capsaicin EC20 potentiation; potentiation, % at 8.33 µM; actives 0.02% (n = 320,000); AID 540277, 2011; in the data active = potentiation above about 80%; inconclusive = between about 30% and that limit
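TRPV1-expressing cells were cultured overnight at 35.5C and loaded with Fluo-8 calcium dye for 40 to 90 min at room temperature. After a 10 s baseline, compound was added and calcium influx was read kinetically for 3 min (ex 480/em 520 nm).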
D1 antag = Antagonist of Human D 1 Dopamine Receptor: qHTS. actives 3.2% (n = 360,000). AID 504652, 2011. activity change, negative = inhibition, % at 10 µM. HEK293 TREx D1 cells, calcium flux, dopamine EC80; active compounds read low; in the data active = activity change below about -30%
Target sequence (P21728 whole entry, looked up): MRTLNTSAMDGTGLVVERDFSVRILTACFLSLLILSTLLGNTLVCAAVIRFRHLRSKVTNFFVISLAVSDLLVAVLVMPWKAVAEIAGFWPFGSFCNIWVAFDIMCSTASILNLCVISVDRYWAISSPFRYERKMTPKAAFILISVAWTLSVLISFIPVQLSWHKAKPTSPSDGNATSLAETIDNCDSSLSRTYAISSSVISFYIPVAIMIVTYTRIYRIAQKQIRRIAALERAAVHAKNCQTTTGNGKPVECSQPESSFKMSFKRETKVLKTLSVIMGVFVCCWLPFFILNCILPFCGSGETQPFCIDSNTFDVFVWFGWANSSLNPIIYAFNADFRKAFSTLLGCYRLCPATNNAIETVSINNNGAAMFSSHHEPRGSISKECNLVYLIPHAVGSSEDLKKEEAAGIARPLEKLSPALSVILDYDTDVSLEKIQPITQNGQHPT
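HEK293 T-REx cells expressing inducible, force-coupled D1 receptor; no-wash Ca dye, 30–90 min RT. Cmpd → 180 s read at 1 Hz → EC80 DA → 180 s read.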
D1 agonist = Allosteric Agonists of the Human D1 Dopamine Receptor: qHTS | activation, % at 2 µM | D(1A) dopamine receptor (Homo sapiens), P21728 | actives 1% (n = 360,000) | AID 504660, 2011 | HEK293 T-REx D1 cells, calcium flux, agonist mode; in the data active = activation above about 30%
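Tetracycline-induced HEK293 TREx D1 cells, force-coupled to calcium signalling, were dye-loaded with a no-wash calcium kit. Compound was pin-added after a 10 s baseline. Fluorescence was read kinetically at 1 cycle/s for 180 s, with calcium rises flagged as agonism.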
D1 potentiator = Potentiators of Human D1 Dopamine Receptor: qHTS. HEK293 TREx D1 cells, calcium flux, dopamine EC20 potentiation. potentiation, % at 10 µM. actives 0.036% (n = 360,000). AID 504651, 2011; in the data active = potentiation above about 30%
TRPV1 agonist = HTS Assay for Compounds that Act as Agonists of the Vanilloid Receptor 1; Transient receptor potential cation channel subfamily V member 1 (Homo sapiens), Q8NER1; TRPV1-expressing cells, Fluo-8 calcium influx, agonist mode; activation, % at 8.33 µM; actives 0.19% (n = 320,000); in the data active = activation above about 80%; inconclusive = between about 30% and that limit
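TRPV1-expressing cells were cultured overnight at 35.5C and loaded with Fluo-8 calcium dye for 40 to 90 min at room temperature. After a 10 s baseline, compound was added and calcium influx was read kinetically for 3 min (ex 480/em 520 nm).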
Large screens that a line does not name were inactive; ! = a repeat was not active.

COCCCNC(=O)c1c(NC(=O)c2ccccc2Cl)n(Cc2ccccc2)c2nc3ccccc3nc12	D1 agonist 40, TRPV1 agonist inconclusive
COc1ccc(NC(=O)c2cccn(Cc3ccc(Cl)cc3)c2=O)c(OC)c1	D1 antag -40 (no result: TRPV1 PAM, TRPV1 agonist)
O=C(COc1ccc2ccccc2c1)N1CCN(C2CCN(Cc3ccccc3)CC2)CC1	D1 antag -46
O=C1NC(=O)C(=Cc2ccc(OCC(=O)N3CCOCC3)cc2)C(=O)N1	D1 antag -37
CN1CC[C@@]23CCCC[C@@H]2[C@@H]1Cc1ccc(O)cc13	D1 antag -32
CCC(C)OC(=O)c1c(N)n(Cc2cccs2)c2nc3ccccc3nc12 (stereo not drawn)	none
CC1=NN(c2ccccc2)C(=O)C1/C=C1\C(=O)NC(=O)N(c2cc(C)cc(C)c2)C1=O (stereo not drawn)	none
N#Cc1ccccc1NC(=O)c1cccn(Cc2ccccc2)c1=O	none (no result: TRPV1 PAM, D1 antag, TRPV1 agonist)
O=[N+]([O-])c1ccc(NCc2ccc(Cl)cc2)c2ccncc12	none
Cc1cccc(OCC(=O)N2CCN(CCc3ccccn3)CC2)c1	none (no result: TRPV1 PAM, TRPV1 agonist)
COC(=O)c1ccc(NC(=O)c2cccn(Cc3ccccc3C)c2=O)cc1	none (no result: TRPV1 PAM, TRPV1 agonist)
O=C(N=Nc1c(O)[nH]c(=O)[nH]c1=O)C1COc2ccccc2O1 (stereo not drawn)	D1 antag -37
COC(=O)C1=C(c2ccc(Cl)c(C(F)(F)F)c2)C[C@@H]2CC[C@H]1N2C(=O)N1CCOCC1	TRPV1 agonist inconclusive
Cc1ccc(-n2c(/C=C/c3ccc(Br)s3)nc3ccccc3c2=O)cc1C	none (no result: TRPV1 PAM, TRPV1 agonist)
COC(=O)C1=C(c2ccc(Cl)c(C(F)(F)F)c2)C[C@@H]2CC[C@H]1N2C(=O)N1CCCC1	D1 antag -42, TRPV1 agonist inconclusive
CCOc1ccc(CN(CCc2ccc3c(c2)OCO3)Cc2cccc(Br)c2)cc1	none (no result: TRPV1 PAM, TRPV1 agonist)
CSc1nnc([C@@H](N)Cc2ccccc2)o1	none
O=C(COc1ccc(Br)cc1)N1CCN(Cc2ccc3c(c2)OCO3)CC1	D1 antag -34, TRPV1 agonist inconclusive
NCC(O)c1cc(O)c(O)cc1F (stereo not drawn)	D1 antag -85, D1 agonist 37
CNC(=O)c1cccn(Cc2cc(C(F)(F)F)cc(C(F)(F)F)c2)c1=O	D1 agonist 30
Nc1c(C(=O)OCc2ccccc2)c2nc3ccccc3nc2n1Cc1cccs1	D1 antag -30
CCOc1ccc(CN(CCc2ccc3c(c2)OCO3)Cc2cccc(OC)c2)cc1	none (no result: TRPV1 PAM, TRPV1 agonist)
N#Cc1cccc(NC(=O)c2sc3nc4c(cc3c2N)N2CCC4CC2)c1	none (no result: TRPV1 PAM, TRPV1 agonist)
CCCc1ccc(OCC(=O)Nc2ccc(Cl)cc2C(=O)c2ccccc2)cc1	none (no result: TRPV1 PAM, TRPV1 agonist)
O=[N+]([O-])c1ccc(N2CCCCCC2)c2nonc12	D1 agonist 526, TRPV1 agonist inconclusive
Cc1nnc(NC(=O)c2cccn(Cc3cccc([N+](=O)[O-])c3)c2=O)s1	none (no result: TRPV1 PAM, D1 antag, TRPV1 agonist)
N#CC(C#N)=Cc1ccc(N2CCCC2)cc1	D1 agonist 37
CN1C(CC(O)c2ccccc2)CCCC1CC(O)c1ccccc1 (stereo not drawn)	D1 antag -45
O=c1[nH]c(O)c(N=Nc2ccc3c(c2)OCCO3)c(=O)[nH]1	none
CC(C)Sc1nnc([C@@H](N)Cc2ccccc2)o1	D1 agonist 75
Clc1ccc(CNC2CN3CCC2CC3)cc1 (stereo not drawn)	D1 antag -75
CCSc1nnc(NC(=O)c2cccn(Cc3ccc(Cl)cc3)c2=O)s1	D1 antag -35 (no result: TRPV1 PAM, TRPV1 agonist)
Cc1cc2c(C(C)C)c(O)c(O)c(C=O)c2c(O)c1-c1c(C)cc2c(C(C)C)c(O)c(O)c(C=O)c2c1O	D1 agonist 34!
O=[N+]([O-])c1ccc(NCc2ccccc2)c2nonc12	D1 antag -59, D1 agonist 593, TRPV1 agonist 126
O=C(COc1cccc(Cl)c1)N1CCN(CCc2ccncc2)CC1	none (no result: TRPV1 PAM, TRPV1 agonist)
CC1=NN(c2ccccc2)C(=O)C1/C=C1/C(=O)NC(=O)N(c2cc(C)cc(C)c2)C1=O (stereo not drawn)	D1 antag -37
